A selection: hits, their analogues and other compounds. The true share with any hit is near 5.4%.
PP5 primary: blocks human protein phosphatase 5 activity; P53041; purified PP5c, OMFP substrate fluorescence; inhibition, % at 6.7 µM; 0.18% of 320,000 active;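 active means inhibition above the campaign's mean inhibition across all tested compounds plus 3 SD, cut at about 9.5% in these data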;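 further: 0% = DMSO only and 100% = 100 µM cantharidin control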
ALR H2O2 inh: human ALR oxidase inhibition via reduced H2O2; P55789; purified ALR, DTT oxidation, H2O2 HRP-luminol luminescence; inhibition, % (concentration not given with the values); 3.8% of 290,000 active; AID 485317;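 active means mean replicate inhibition above about 79%, with every replicate also reaching it, limit read from the data; inconclusive means only one of the two criteria met; inactive means mean below limit and not every replicate reaching it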
CSC inhib: blocks cancer stem cells; inhibition, % at 7.5 µM; cancer stem cell-like cells viability, luminescence; 1.1% of 300,000 active; in the data active means inhibition above about 75%; inconclusive means no clear call, values can overlap the other calls; tested in HMLE shEcad cells
PP1 counter: PP1-alpha (human) inhibition in PP5 counter-screen; purified PP1alpha, OMFP fluorescence; inhibition, % at 6.7 µM; 0.9% of 320,000 active;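 active means inhibition above the mean inhibition of all tested compounds plus 3 SD, computed separately for each screening campaign, cut at about 15% in these data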
Target sequence (P62136 whole entry, looked up): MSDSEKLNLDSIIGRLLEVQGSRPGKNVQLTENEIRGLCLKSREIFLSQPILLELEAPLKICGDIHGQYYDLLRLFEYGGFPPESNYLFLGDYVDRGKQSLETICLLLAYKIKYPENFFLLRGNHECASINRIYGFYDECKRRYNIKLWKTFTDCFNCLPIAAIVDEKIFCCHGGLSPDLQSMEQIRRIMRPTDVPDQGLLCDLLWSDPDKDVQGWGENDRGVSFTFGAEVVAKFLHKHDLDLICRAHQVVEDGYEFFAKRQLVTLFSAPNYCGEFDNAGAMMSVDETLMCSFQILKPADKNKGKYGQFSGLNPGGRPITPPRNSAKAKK
Calb FLC: affects C. albicans growth with fluconazole | C. albicans CaCi-2 (fluconazole-resistant clinical isolate) + fluconazole, Alamar Blue growth, 48 h | growth inhibition, % (concentration not given with the values) | 0.57% of 300,000 active;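 active means growth inhibition above about 58% in most replicates, limit read from the data, passing the limit was not always enough; inconclusive means exactly half the replicates above a set limit; inactive means most replicates below a set limit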;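 further: all wells also contain fluconazole at 8 µg/ml as a sub-toxic cotreatment; 0% = median of DMSO wells and 100% = median of geldanamycin control wells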
An asterisk follows results filed as active; ? = inconclusive; . = no result given.

SMILES	PP5 primary	ALR H2O2 inh	CSC inhib	PP1 counter	Calb FLC
CCN(CC)c1ccc(NC(=O)c2ccc(Br)o2)c(C)c1	6	99*	-5	-13	-24
CCOc1ccc(/C(O)=C2/C(=O)C(=O)N(c3ccccn3)C2c2ccc(C)cc2)c(C)c1 (stereo not drawn)	1	-4	1	17*	-3
COc1cc(/C=N/NC(=O)c2nc(-c3ccccc3)n(-c3ccccc3)n2)ccc1O	3	85*	-9	3	25
Nc1cc(S(=O)(=O)C(F)(F)F)ccc1C(=O)O	0	10	-11	2	-8
NC(=O)c1ccsc1NC(=O)CCS(=O)(=O)c1ccc(F)cc1	-2	26	0	-4	14
CC(c1c(O)c2ccccc2[nH]c1=O)C1(C)CCC(O)C(C)(C)O1 (stereo not drawn)	3	6	-7	-9	-5
O=C(NCCCN1CCOCC1)c1cc(-c2ccc(Br)cc2)on1	1	.	-29	-4	-14
CCCn1c(SCC(=O)N2CCCc3ccccc32)nc2c1c(=O)n(C)c(=O)n2C	0	-19	.	5	.
CCCCCSc1nc(N2CCOCC2)c2c(c1C#N)CC(C)(C)OC2	2	-1	-10	-4	-4
Cc1c(N=NC2=C(O)CC(C)(C)CC2=O)c(=O)n(-c2ccccc2)n1C	4	11	-3	-1	96*
CC(=O)c1ccc(OCC(=O)NCC(c2ccco2)N2CCCCC2)cc1 (stereo not drawn)	-1	-11	.	6	-20
C=CCn1c(SCC(=O)N2CCCCCC2)nc2ccccc2c1=O	0	-6	-8	0	6
CCOC(=O)C1CCN(C(=O)CCc2c(C)nc3cc(-c4ccc(OC)cc4OC)nn3c2C)CC1	0	.	-2	-3	-8
Cc1oc(-c2ccccc2)nc1CS(=O)CC(=O)N1CCc2ccccc2C1 (stereo not drawn)	0	99*	-15	-1	4
C=CCOc1cccc(CNCCCN2CCOCC2)c1	-1	-12	-1	-4	9
Cc1nc(Cl)cc(N/N=C/c2ccc(O)cc2)n1	2	99*	13	-1	-2
Cc1ccc(C(CC(=O)NCc2ccco2)c2ccc(OC(C)C)cc2)cc1 (stereo not drawn)	4	3	9	-3	-8
Cc1ccc(-c2nc3c(Cl)cc(Cl)cc3c(=O)n2O)cc1	1	-2	32	17*	96*
O=C(CSc1n[nH]c(-c2cccnc2)n1)Nc1cccc(Cl)c1	1	-8	-2	-1	0
Fc1cnc(N2CCOCC2)nc1N1CCOCC1	1	-16	-2	-7	0
CC1CCC(C(C)C)C(OCC(O)C[N+]2(C)CCCCC2)C1 (stereo not drawn)	-1	99*	-15	-3	-28
CN(C)c1ccc(CNc2ccc3c(c2)ncn3C)cc1	-1	99*	13	-2	-14
COc1cccc(-c2nc(CS(=O)(=O)CC(=O)Nc3ccccc3C)c(C)o2)c1	1	-2	-7	-5	5
Cn1c(SCC(=O)Nc2ccc(N3CCOCC3)cc2)nnc1C1CC1	-2	?	.	-3	.
COCCNC(=O)c1c[nH]c2ccc(S(=O)(=O)N3CCc4ccccc43)cc2c1=O	-1	34	84*	3	-32
SMILES	PP5 primary	ALR H2O2 inh	CSC inhib	PP1 counter	Calb FLC
COc1cc(CC(=O)Nc2nccs2)cc(OC)c1OC	-2	-6	5	-3	106*
Cc1cccc(CSC2=NCCN2C(=O)c2ccc(Br)o2)c1	3	95*	-8	-1	0
CCOc1cccc(/C=N/NC(=O)c2ccc3c(c2)OCCO3)c1O	-1	90*	28	2	1
COc1cccc(OC)c1NC(=O)c1nc2c(nnn2Cc2ccccc2Cl)c(=O)[nH]1	5	3	4	2	47
CCn1cc(C(=O)N[C@H](C)c2ccccc2)c(=O)c2cc(F)c(N3CCN(C)CC3)cc21	5	1	75*	7	-5
CCCCCNS(=O)(=O)c1cc(C)ccc1OC	2	-1	-2	0	?
CCCc1nnc(NC(=O)c2nc(S(=O)(=O)Cc3ccc(C)cc3)ncc2Cl)s1	-2	9	108*	-2	-4
N#C/C(=C\c1cc2ccccc2nc1N1CCCCC1)C(N)=O	3	93*	-6	4	.
O=C(NCCCN1CCOCC1)c1cc(-c2ccc(O)cc2)on1	0	98*	-4	0	-5
CCCC1CCC(=NNC(=O)CNc2ccc(OC)cc2)CC1 (stereo not drawn)	2	47	-5	5	-1

Screening data (PubChem BioAssay)
